# A selection: hits, their analogues and other compounds. The true share with any hit is near 12%.
# G9a inh – G9a (human) methyltransferase inhibition | G9a H3K9 monomethylation, AlphaScreen, 2 h | Potency, µM (doses to about 102 µM), usual class: inhibitors | hit rate 8.8% among 350,000 | AID 504332; also: nearly all actives have a fitted effect of over 75% in size
#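 Step 1: enzyme (final 20 nM) with compound, 15 min RT. Step 2: substrate peptide 500 nM and SAM 20 uM, 2 h RT. Step 3: anti-H3K9me1 antibody and AlphaScreen beads, 10 min, then plate read.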
# HP1b binding inh – inhibitors of HP1-beta chromodomain binding to methylated histone tails; P83916; AlphaScreen HP1-beta / biotin-H3K9me3 peptide binding; Potency, µM (top dose mostly 114 µM), most hits filed as inhibitors; hit rate 0.56% among 390,000; also: nearly all actives have a fitted effect of over 70% in size
#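 Compound inhibition of the preformed complex between 50 nM HP1-beta and 50 nM biotinylated H3K9me3 peptide was read by AlphaScreen. Buffer was PBS pH 7.4 with 0.01% Tween-20. Incubations ran 30 min at room temperature, with 10 ug/mL donor/acceptor beads.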
# TDP1 block – inhibitors of human tyrosyl-DNA phosphodiesterase TDP1; Q9NUW8; hit rate 0.28% among 350,000; recombinant TDP1, AlphaScreen DNA substrate cleavage; Potency, µM (series often up to 130 µM), most hits filed as inhibitors; also: nearly all actives have a fitted effect of over 40% in size
#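 Signal: AlphaScreen proximity between streptavidin donor and anti-FITC acceptor beads on intact substrate. Reaction: Tdp1 1 nM, substrate 15 nM final, 5 min RT after 15 min compound preincubation.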
# JMJD2A Tudor inh – JMJD2A Tudor domain (human) inhibition. AID 504339. O75164. hit rate 4.4% among 390,000. AlphaScreen JMJD2A-Tudor / H3K4me3 peptide binding. Potency, µM (series often up to 114 µM), most hits filed as inhibitors; also: nearly all actives have a fitted effect of over 50% in size
# BAZ2B block – blocks human BAZ2B | AlphaScreen BAZ2B-H3K14Ac peptide displacement | Potency, µM (doses to about 114 µM), hits mostly inhibitors | hit rate 4.4% among 360,000 | AID 504333; also: nearly all actives have a fitted effect of over 60% in size
#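 Protein-peptide AlphaScreen: BAZ2B 50 nM, b-H3K14Ac 50 nM, 1x PBS pH 7.4 + 0.01% Tween-20. Preincubation 30 min RT; cpd 30 min RT (top 110 uM); beads 20 min RT, light-protected.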
# Sfp PPTase inh – Sfp phosphopantetheinyl transferase inhibition; Q9F4F7; Biochemical Sfp PPTase activity, qHTS; Potency, µM, hits mostly inhibitors; hit rate 3.5% among 310,000;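 also: the enzyme is Sfp with the accession as filed and its product quenches rhodamine fluorescence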
#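 Fluorescence-quenching assay with 15 nM Sfp, 5 uM rhodamine-CoA and 12.5 uM BHQ-2-labelled ybbR peptide in pH 7.6 Hepes/MgCl2 buffer. Enzyme was pre-incubated with compound for 15 min at room temperature. Rate was taken from the 30-min fluorescence change (525/598 nm).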
# A number is an active result; n = inactive; u = inconclusive; x = no result shown; [ ] = dose if it differs, or a comment. Calls follow the shape of the dose curve; as a rule, active = well fitted curve in the direction sought with a large enough effect; inconclusive = small, poorly fitted or top-dose-only effect, or another doubt; inactive = no such curve, though single readings can be large; an effect the other way counts as inactive or inconclusive.
SMILES,G9a inh,HP1b binding inh,TDP1 block,JMJD2A Tudor inh,BAZ2B block,Sfp PPTase inh
COc1ccc(Nc2nc(-c3cccc(Cl)c3)c3c(n2)-c2ccccc2OC3)cc1,n,n,n,n,n,x
CCCc1cc(=O)n2nc(N3CCC(C(=O)N4CCN(c5ccc(OC)cc5)CC4)CC3)sc2n1,n,n,n,n,n,n
O=Cc1cc(Cl)ccc1OCCN1CCC(Cc2ccccc2)CC1,25.1µM,u,n,20µM,u,n
Cc1ccc(C(=O)C2CCN(CC(=O)Nc3ccc(N(C)C)cc3)CC2)cc1,40µM,n,n,45µM,n,n
CCc1nnc(NC(=O)CSc2nnc(COc3ccccc3C)o2)s1,50µM,n,n,n,n,u
COc1ccc(-c2cc(=O)c3c(O)c(OC)c(OC)c(OC)c3o2)cc1OC,x,x,n,x,x,n
O=C(N/N=C\C=C\c1ccco1)c1cncc(Br)c1,u,n,x,n,n,40µM
Cc1nc(C)c(-c2ccc(SCC(=O)Nc3ccc(F)c(F)c3)nn2)s1,n,n,n,n,n,x
O=C(Cc1c[nH]c2ccccc12)Nc1cccc(S(=O)(=O)N2CCCCC2)c1,45µM,x,n,x,u,n
CCN(CC)CCNC(=O)c1c2c(nc3ccccc13)C(=O)N(C1CCCCC1)C2,n,n,n,n,n,x
O=[N+]([O-])c1ccccc1S(=O)(=O)NC1CCCCCCC1,x,n,x,u,n,n
O=C(Cc1cccs1)NNC(=S)NC(=O)c1ccco1,11.2µM,n,n,n,n,n
C=CCNC(=O)CN1C(=O)NC(C)(c2ccc(OC)cc2)C1=O (stereo unspecified),n,n,n,n,n,n
CCN(CC)C(=O)C1CCN(Cc2ccc(OCc3ccccc3)cc2)CC1,10µM,u,x,22µM,u,n
Cc1cc(C(c2nnnn2Cc2ccccc2)N2CCOCC2)c(C)n1-c1ccc2c(c1)OCO2 (stereo unspecified),40µM,u,n,u,u,28µM
CCOC(=O)c1cc(C)n(CCc2ccccc2)c1C,n,n,n,n,n,n
COC(=O)c1ccc(CSc2nc3ccc(S(=O)(=O)N4CCOCC4)cc3[nH]2)cc1,14µM,n,n,n,n,n
COc1ccc(CN(C)Cc2c(O)ccc3ccccc23)cc1,18µM,n,n[0.0935 µM],n,n,n
Cc1ccccc1/C=N/n1c(-c2cc(-c3ccccc3)n[nH]2)n[nH]c1=S,u,n,x,u,n,56µM
CCOC(=O)N/N=C/c1ccc(Oc2ccccc2)cc1,n,n,n,n,n,n
COc1cccc(-n2c(C)cc(/C=C3/C(=N)N4C(=NC3=O)SN=C4S(C)(=O)=O)c2C)c1,45µM,n,n,u,56µM,n
O=C1NC(c2ccccc2Br)=N/C1=C\c1ccco1,44.7µM,n,x,u,n,u
Cc1cccnc1NCc1ccc(O)c2ncccc12,1.8µM,n,n,22µM,13µM,n
COc1ccc(-c2nc(CSCC(=O)N3CCc4ccccc4C3)c(C)o2)cc1OC,35.5µM,n,n,u,n,n
Cc1cccc(NC(=O)CSc2nnc(-c3ccco3)c(-c3ccco3)n2)c1C,n[0.501 µM],u,u,50µM,35µM,32µM
COc1cccc(CNc2ccc(F)c(Cl)c2)c1O,n,n,n,u,n,n
COc1cc(/C=C2/SC(=S)N(CCC(=O)Nc3ccc(C(=O)O)cc3)C2=O)cc(OC)c1OC,x,n,n,u,u,n
CS(=O)(=O)c1ccc(NC(=O)CCN2C(=O)NC3(CCCC3)C2=O)cc1,u,n,n,n,n,x

# Screens from PubChem.
